Experimental data published in PubChem BioAssay (NCATS).
Values without a mark were called inactive. Results filed as inconclusive are left out. Calls of active or inactive are those of the source. Unless noted, the call rests on the fitted dose curve; in most records, active means well fitted curve in either direction with a large enough effect (not every such curve was filed as active); inconclusive means small, poorly fitted or top-dose-only effect, or another doubt; inactive means flat fitted curve, though single readings scatter.

What was measured:
[1] = target: Lysosomal acid glucosylceramidase (Homo sapiens) (UniProt P04062); test: Glucocerebrosidase-p2 (AID 348; in the data active means potency below about 10 µM; further: potency means the concentration at half of the fitted maximal effect); details: purified GBA, blue fluorogenic substrate, 40 min
Sequence of Lysosomal acid glucosylceramidase (Homo sapiens) (P04062 whole entry, looked up): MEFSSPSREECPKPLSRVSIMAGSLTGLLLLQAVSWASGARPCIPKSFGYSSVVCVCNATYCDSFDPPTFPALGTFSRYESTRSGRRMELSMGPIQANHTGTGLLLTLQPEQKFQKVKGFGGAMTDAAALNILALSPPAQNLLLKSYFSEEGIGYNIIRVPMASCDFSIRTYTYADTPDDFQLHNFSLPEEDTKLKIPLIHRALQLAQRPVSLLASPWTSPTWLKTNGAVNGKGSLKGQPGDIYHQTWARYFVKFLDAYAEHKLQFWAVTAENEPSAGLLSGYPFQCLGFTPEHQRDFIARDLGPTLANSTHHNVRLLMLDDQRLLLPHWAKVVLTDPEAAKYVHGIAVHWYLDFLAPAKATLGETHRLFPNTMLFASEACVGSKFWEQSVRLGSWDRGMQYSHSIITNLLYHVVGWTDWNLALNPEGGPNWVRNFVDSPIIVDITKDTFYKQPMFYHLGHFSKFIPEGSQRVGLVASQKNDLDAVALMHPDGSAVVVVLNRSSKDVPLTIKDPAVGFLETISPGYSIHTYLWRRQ
How it was run: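 Compounds titrated from 0.6 nM upwards against 0.2 nM enzyme in pH 5.9 citric acid/KH2PO4, taurocholate, tween-20; blue fluorogenic substrate 80 uM, 40 min room temperature, stopped and read Ex 365/Em 440 for AC50.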

[2] = AP1 Signaling Pathway (AID 357); details: ME-180 AP-1-bla reporter, EGF-induced, beta-lactamase ratio, 5 h; at 7.69 µM (top of the series) unless noted;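 further: ME-180 reporter cells stimulated with EGF at its EC50 level; on the % scale 0 is the no-effect control and ±100 the full control effect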
How it was run: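 A ratiometric CCF4 readout (405 nm excitation; 460 and 530 nm emission) quantified AP-1-driven beta-lactamase in ME-180 cells after 5 h with compound and EC50 EGF; AC50 values were derived for activators and inhibitors.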

[3] = target: Cytochrome P450 1A2 (Homo sapiens) (UniProt P05177); test: p450-cyp1a2 (AID 410; calls by dose curve; further: potency means the concentration at half of the fitted maximal effect;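 on activity change, negative = inhibition: -100% = full effect of reference inhibitor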); details: recombinant CYP1A2, luciferin-ME demethylation, luminescence; series mostly up to 11.4 µM
Sequence of Cytochrome P450 1A2 (Homo sapiens) (P05177 whole entry, looked up): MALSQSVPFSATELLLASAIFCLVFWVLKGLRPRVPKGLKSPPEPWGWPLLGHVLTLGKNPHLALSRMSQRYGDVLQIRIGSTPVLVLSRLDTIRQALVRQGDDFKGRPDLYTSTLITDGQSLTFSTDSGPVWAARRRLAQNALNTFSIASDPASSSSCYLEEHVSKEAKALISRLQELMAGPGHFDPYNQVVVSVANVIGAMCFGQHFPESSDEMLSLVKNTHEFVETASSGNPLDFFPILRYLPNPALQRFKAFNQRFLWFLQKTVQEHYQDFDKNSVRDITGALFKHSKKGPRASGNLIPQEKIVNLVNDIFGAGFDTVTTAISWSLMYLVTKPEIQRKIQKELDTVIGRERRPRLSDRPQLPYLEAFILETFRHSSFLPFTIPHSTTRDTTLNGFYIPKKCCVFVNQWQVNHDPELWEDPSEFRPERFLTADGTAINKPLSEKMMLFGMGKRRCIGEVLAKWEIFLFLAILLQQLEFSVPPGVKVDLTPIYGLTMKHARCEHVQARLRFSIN
How it was run: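 20nM CYP1A2 with 100uM Luciferin-ME (at Km) in 100mM KPO4; compound preincubated 10 min, NADPH regeneration added, 60 min at room temperature. Luciferin quantified by luminescence after detection reagent; normalized to 57 uM furafylline.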

[4] = NFAT Signaling Pathway (AID 444); details: Jurkat NFAT-bla M1, carbachol, beta-lactamase ratio, 5 h; at 7.69 µM (top of the series) unless noted;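 further: carbachol stimulus at about its EC50 of 1 µM final; on the % scale 0 is the no-effect control and ±100 the full control effect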
How it was run: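 Jurkat cells carrying an NFAT-driven β-lactamase reporter and co-transfected muscarinic M1 receptor were treated with compound plus carbachol (1 uM final, an EC50 level) for 5 h at 37 °C. CCF4 loading followed for 1 h at RT; 460/530 nm ratio gave %activity.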

[5] = Stat Signaling Pathway (AID 446); details: ME-180 (cervical carcinoma) SIE beta-lactamase reporter, IL-6 stimulated, 5 h; at 7.69 µM (top of the series) unless noted;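 further: ME-180 cervical cancer cells given 40 pM IL-6 alongside compound; SIE-controlled beta-lactamase reporter measured as 460/530 nm FRET emission ratio; on the % scale 0 is the no-effect control and ±100 the full control effect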
How it was run: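 IL-6/STAT signaling read in ME-180 cells via an SIE beta-lactamase reporter. Stimulus was 40 pM IL-6 (its AC50) for 5 hrs, so both activation and inhibition register.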

[6] = target: Glucocorticoid receptor (Homo sapiens) (UniProt P04150); test: GR-GFP Redistribution (AID 450;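 active means compounds whose dose series gives a full or clear partial fitted curve of increased nuclear translocation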; further: potency means the concentration at half of the fitted maximal effect); details: U2OS GR-GFP nuclear translocation, laser cytometry, 2 h
Sequence of Glucocorticoid receptor (Homo sapiens) (P04150 whole entry, looked up, the tested form may be a part): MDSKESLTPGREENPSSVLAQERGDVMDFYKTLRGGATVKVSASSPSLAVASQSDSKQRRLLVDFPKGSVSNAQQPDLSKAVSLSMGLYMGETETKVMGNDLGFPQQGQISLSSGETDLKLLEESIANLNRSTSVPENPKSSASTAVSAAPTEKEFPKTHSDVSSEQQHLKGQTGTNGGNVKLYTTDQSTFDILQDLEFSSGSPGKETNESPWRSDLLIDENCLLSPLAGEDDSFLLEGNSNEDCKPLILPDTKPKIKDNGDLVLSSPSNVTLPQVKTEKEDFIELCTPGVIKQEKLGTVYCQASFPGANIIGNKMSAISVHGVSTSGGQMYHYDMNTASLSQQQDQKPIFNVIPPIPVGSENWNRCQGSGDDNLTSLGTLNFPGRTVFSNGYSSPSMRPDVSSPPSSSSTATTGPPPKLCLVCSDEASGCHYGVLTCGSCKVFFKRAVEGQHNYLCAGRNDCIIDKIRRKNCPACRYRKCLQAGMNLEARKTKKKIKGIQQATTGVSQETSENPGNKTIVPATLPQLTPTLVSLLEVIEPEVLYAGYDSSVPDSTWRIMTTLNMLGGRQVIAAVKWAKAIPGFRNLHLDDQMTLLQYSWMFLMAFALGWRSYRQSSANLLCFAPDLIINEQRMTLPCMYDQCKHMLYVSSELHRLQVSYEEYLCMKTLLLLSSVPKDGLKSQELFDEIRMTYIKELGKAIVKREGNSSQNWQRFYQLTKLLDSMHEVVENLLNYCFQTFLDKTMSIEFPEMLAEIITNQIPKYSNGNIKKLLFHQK

[7] = target: Glucocorticoid receptor (Homo sapiens) (UniProt P04150); test: GR-EFC Redistribution (AID 451; calls by dose curve; further: potency means the concentration at half of the fitted maximal effect); details: CHO-K1 GR-EFC translocation, beta-gal luminescence, 2 h
How it was run: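 CHO-K1 cells stably expressing nuclear-localized β-gal enzyme acceptor and GR fused C-terminally to the enzyme donor fragment; ligand-driven nuclear translocation restores β-gal by complementation. Compounds titrated up to 46 uM final, 2 h at 37 °C; luminescence read.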

[8] = target: Mitogen-activated protein kinase 10 (Mus musculus) (UniProt Q61831); test: JNK3 AlphaScreen Assay (AID 530); details: JNK3 lysate, c-Jun phosphorylation; series mostly up to 11.4 µM;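 further: kinase came from lysate of stimulated human HepG2 cells; signal reports phosphorylation of biotinylated GST-cJun 1-79 at Ser73 with 10 µM ATP; on the % scale 0 is the no-effect control and ±100 the full control effect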
How it was run: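 Inhibitors reduce antibody binding to phosphorylated biotin-cJun, lowering AlphaScreen luminescence. Lysates from HepG2 cells pre-activated by IL-1beta plus TNF-alpha supplied JNK3; compounds were titrated.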

[9] = target: 3',5'-cyclic-AMP phosphodiesterase 4B (Homo sapiens) (UniProt Q07343); test: qHTS Assay for Inhibitors of PDE-IV (AID 607; active means well fitted activation curve with a large enough effect in the main read-out, with a control signal flat, not every such curve was filed as active; further: % of control where 0% means no effect); details: HEK293 ACTOne CNG channel cells, membrane potential fluorescence; series mostly up to 22.9 µM
Sequence of 3',5'-cyclic-AMP phosphodiesterase 4B (Homo sapiens) (Q07343 whole entry, looked up): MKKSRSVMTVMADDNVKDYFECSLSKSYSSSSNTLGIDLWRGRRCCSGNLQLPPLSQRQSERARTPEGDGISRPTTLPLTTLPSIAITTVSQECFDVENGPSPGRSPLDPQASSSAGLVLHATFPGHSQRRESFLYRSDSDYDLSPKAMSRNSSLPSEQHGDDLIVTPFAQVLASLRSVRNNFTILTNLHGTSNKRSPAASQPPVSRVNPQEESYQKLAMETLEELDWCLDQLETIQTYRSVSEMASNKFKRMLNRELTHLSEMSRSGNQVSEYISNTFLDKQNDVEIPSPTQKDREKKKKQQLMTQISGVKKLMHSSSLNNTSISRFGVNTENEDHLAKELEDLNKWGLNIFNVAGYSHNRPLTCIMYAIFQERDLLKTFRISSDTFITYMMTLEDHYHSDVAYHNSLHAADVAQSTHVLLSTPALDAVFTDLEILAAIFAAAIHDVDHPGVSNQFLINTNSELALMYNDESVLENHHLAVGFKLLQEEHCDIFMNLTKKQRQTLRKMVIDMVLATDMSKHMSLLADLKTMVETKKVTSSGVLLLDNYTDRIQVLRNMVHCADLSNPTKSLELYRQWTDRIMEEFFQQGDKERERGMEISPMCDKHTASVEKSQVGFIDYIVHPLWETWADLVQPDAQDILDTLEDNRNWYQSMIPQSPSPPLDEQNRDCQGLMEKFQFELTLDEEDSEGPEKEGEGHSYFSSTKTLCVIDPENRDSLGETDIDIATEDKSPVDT
How it was run: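 Live HEK293 cells with a modified cyclic nucleotide-gated (CNG) channel report intracellular cAMP via membrane-potential dye fluorescence (ex 535/em 590 nm). Endogenous PDE-IV was targeted. Compounds were tested at up to 22.9 uM final; RO 20-1724 100 uM served as control.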

SMILES	Potency [1] [µM]	activity change, negative = inhibition [2] [%]	Potency [3]	activity change, negative = inhibition [4] [%]	activity, negative = inhibition [5] [%]	Potency [6] [µM]	Potency [7] [µM]	Potency [8]	Potency [9]	activity change, negative = inhibition [3]
NS(=O)(=O)c1ccc(N=Nc2c(O)c(C(=O)O)cc3ccccc23)cc1	> 11.4	1.12	inactive	3.68	5.99	> 46	> 9.22	inactive	inactive	–
Nc1nc(SCc2ccccc2Cl)cc(C(=O)O)n1	> 11.4	-13.8	–	1.52	4.58	> 46	> 9.22	inactive	inactive	6.2% [at 2.29 µM]
O=C(O)[C@H]1CC=CC[C@@H]1C(=O)Nc1cccc(O)c1	> 11.4	-4.95	inactive	9.88	1.44	> 46	> 9.22	inactive	inactive	–
c1ccc(CCc2cccnc2)nc1	> 11.4	12.9	0.398 µM (active)	14.1	0.19	> 46	> 9.22	inactive	inactive	–
C#CCSc1n[nH]c(-c2ccco2)n1	> 11.4	-2.21	2 µM (active)	15.4	-3.07	> 46	> 9.22	inactive	inactive	–
Oc1c(CN2CCOCC2)ccc(CN2CCOCC2)c1O	> 11.4	-1.19	–	13	-3.77	> 46	> 9.22	inactive	inactive	-11.9% [at 2.29 µM]
Nc1nc(N)nc(CCCc2nc(N)nc(N)n2)n1	> 11.4	-5.42	inactive	6.45	1.14	> 46	> 9.22	inactive	inactive	–
Nc1nc(=O)c2[nH]cnc2n1O	> 11.4	10.1	inactive	-5.74	7.15	> 46	> 9.22	inactive	inactive	–
N[C@@H](CSCc1ccc(I)cc1)C(=O)O	> 11.4	-1.51	–	0.82	10.1	> 46	> 9.22	inactive	inactive	-12% [at 2.29 µM]
O=S(=O)(O)[C@@H](c1ccccc1)[C@@H](O)c1ccccc1	> 11.4	1.17	–	8.34	8.88	> 46	> 9.22	inactive	inactive	-13.9% [at 2.29 µM]
O=C(CN1C(=O)c2ccccc2C1=O)NC1(C(=O)O)CCCC1	> 11.4	-5.19	–	-0.506	7.15	> 46	> 9.22	inactive	inactive	-2.1% [at 2.29 µM]
Nc1ccn([C@@H]2O[C@H](COC(=O)C34CC5CC(CC(C5)C3)C4)[C@@H](O)[C@@H]2O)c(=O)n1	> 11.4	9.17	–	16.8	-0.882	> 46	> 9.22	inactive	inactive	-18.7% [at 2.29 µM]
O=C(O)Cc1cccnc1	> 11.4	8.81	inactive	15.8	3.03	> 46	> 9.22	inactive	inactive	–
N[C@@H]1[C@@H]2[C@@H]3C[C@H]4N(CC[C@@]14C(=O)C(=O)O)CC3=CCO[C@@H]2CC(=O)O	> 11.4	-3.74	inactive	4.96	6.97	> 46	> 9.22	inactive	inactive	–
Cc1ccc(S(=O)(=O)NCc2cccc([N+](=O)[O-])c2)cc1	> 11.4	-2.52	3.98 µM (active)	6.53	2.25	> 46	> 9.22	inactive	inactive	–
O=C(O)C[C@H](Cc1ccc2c(c1)OCO2)C(=O)O	> 11.4	2.2	inactive	-29.5	-2.05	> 46	> 9.22	inactive	inactive	–
NC(N)=N/N=C\c1ccc(C2CCNCC2)cc1	> 11.4	7.39	–	-11.8	0.317	> 46	> 9.22	inactive	inactive	-12% [at 2.29 µM]
C=C(C)CNCCN	> 11.4	0.933	–	17.5	8.28	> 46	> 9.22	inactive	inactive	2.2% [at 2.29 µM]
NC(N)=N/N=C\c1ccc(O)c(C(=O)O)c1	> 11.4	12.8	–	14.8	-1.78	> 46	> 9.22	inactive	inactive	-11.9% [at 2.29 µM]
NC(Cc1ccccc1)=NCC(=O)O	> 11.4	2	inactive	-0.213	-4.46	> 46	> 9.22	inactive	inactive	–
O=C(O)Cc1c(O)ccc2ccccc12	> 11.4	1.11	inactive	12.6	7.17	> 46	> 9.22	inactive	inactive	–
Nc1cc(C(=O)O)[nH]c(=O)n1	> 11.4	3.6	inactive	8.92	13.8	> 46	> 9.22	inactive	inactive	–
O=C(O)CCCSc1nc2ccccc2s1	> 11.4	1.43	inactive	-19.5	4.62	> 46	> 9.22	inactive	inactive	–

SMILES	Potency [1] [µM]	activity change, negative = inhibition [2] [%]	Potency [3]	activity change, negative = inhibition [4] [%]	activity, negative = inhibition [5] [%]	Potency [6] [µM]	Potency [7] [µM]	Potency [8]	Potency [9]	activity change, negative = inhibition [3]
O=C(O)c1ccc(C(=O)c2ccccc2)c(C(=O)O)c1	> 11.4	21.3	–	2.06	5.54	> 46	> 9.22	inactive	inactive	3.1% [at 2.29 µM]
O=c1[nH]cc(CS(=O)(=O)Cc2c[nH]c(=O)[nH]c2=O)c(=O)[nH]1	> 11.4	-0.933	inactive	1.47	0.704	> 46	> 9.22	inactive	inactive	–
Cc1ccc(S(=O)(=O)O[C@@H]2[C@H]([C@@H]3COC(C)(C)O3)O[C@H]3OC(C)(C)O[C@@H]32)cc1	> 11.4	1.73	inactive	3.01	7.9	> 46	> 9.22	inactive	inactive	–
C/C(=N\NC(N)=S)c1ccc[nH]1	> 11.4	0.43	3.16 µM (active)	12	-24.4	> 46	> 9.22	inactive	inactive	–
O=C(O)CCCCn1ccc(=O)[nH]c1=O	> 11.4	9.63	inactive	-9.32	4.56	> 46	> 9.22	inactive	inactive	–
O=C(O)c1ccc([N+](=O)[O-])c(P(=O)(O)O)c1	> 11.4	-2.71	inactive	12.7	-0.293	> 46	> 9.22	inactive	inactive	–
N#C[C@H]1CN[C@H](N)N[C@@H]1N	> 11.4	2.11	–	6.86	13.9	> 46	> 9.22	inactive	inactive	-11.6% [at 2.29 µM]
O=C(O)c1cc(C(=O)O)nc(C(=O)O)c1	> 11.4	7.15	inactive	0.674	3.63	> 46	> 9.22	inactive	inactive	–
Clc1ccc2c(NCCNc3ccnc4cc(Cl)ccc34)ccnc2c1	> 11.4	-4.82	5.01 µM (active)	4.01	9.24	> 46	> 9.22	inactive	inactive	–
N#C/C(=C\N1CCNC1=S)C(=O)c1ccc2ccccc2c1	> 11.4	-19.2	1.58 µM (active)	5.58	-8.82	> 46	> 9.22	inactive	inactive	–
Cc1cc(N=Cc2c(CO)cnc(C)c2O)c(N=Cc2c(CO)cnc(C)c2O)cc1C.[Zn]	> 11.4	-2.68	–	14.7	7.49	> 46	> 9.22	inactive	inactive	-10.4% [at 2.29 µM]
CSc1nc(C)cc(Nc2ccc(O)c(CN3CCOCC3)c2)n1	> 11.4	-11.8	3.98 µM (active)	12.3	-6.58	> 46	> 9.22	inactive	inactive	–
OCCn1cnc2c(SCc3ccccc3)ncnc21	> 11.4	-4.68	3.16 µM (active)	1.04	-1.73	> 46	> 9.22	inactive	inactive	–
CN1CCN(CCCBr)CC1	> 11.4	5.14	inactive	10.6	-3.86	> 46	> 9.22	inactive	inactive	–
CCOC(=O)[C@@H](O)Cc1cnc2ccccc2n1	> 11.4	5.54	3.16 µM (active)	-6.57	-5.21	> 46	> 9.22	inactive	inactive	–
O=C(O)CCSc1ncnc2nc[nH]c12	> 11.4	15.6	inactive	1.77	0.335	> 46	> 9.22	inactive	inactive	–
[N-]=[N+]=NC[C@@H]1O[C@@H](n2cnc3c(N)ncnc32)[C@@H]2O[C@@H]21	> 11.4	8.89	inactive	10.3	-3.75	> 46	> 9.22	inactive	inactive	–
Cn1c(=O)c2[nH]c([C@@H]3CC(=O)C[C@H](c4nc5c([nH]4)c(=O)n(C)c(=O)n5C)N3)nc2n(C)c1=O	> 11.4	3.07	–	19	6.09	> 46	> 9.22	inactive	inactive	-18.2% [at 2.29 µM]
NCOC(=O)Cc1ccc(Br)cc1	> 11.4	2.56	0.2 µM (active)	11	5.96	> 46	> 9.22	inactive	inactive	–
C[C@@](N)(Cc1c[nH]c2ccccc12)C(=O)O	> 11.4	13.6	inactive	-4.57	10.9	> 46	> 9.22	inactive	inactive	–
O=c1[nH]c(=S)[nH]c2c1CN(CCCN1CCOCC1)CN2	> 11.4	3.35	–	4.33	4.09	> 46	> 9.22	inactive	inactive	-13.5% [at 2.29 µM]
C[C@H]1O[C@@H](CC(=O)O)Cc2c1c(O)c1c(O)cc(-c3cc(=O)c4c(=O)c5c(c(=O)c=4c3=O)C[C@H](CC(=O)O)O[C@@H]5C)c(O)c1c2O	> 11.4	13	–	9.83	-5.2	> 46	> 9.22	inactive	inactive	-29.1% [at 2.29 µM]
N#C/C(=C\Nc1ccccn1)C(=O)C1CC1	> 11.4	7.75	1.26 µM (active)	5.1	1.86	> 46	> 9.22	inactive	inactive	–
